Compound activity deposited in PubChem by The Scripps Research Institute Molecular Screening Center.
An excerpt weighted towards active compounds, which were near 1.1% of everything screened.
NCOA3 inh = inhibitors of human steroid receptor coactivator 3 (SRC3); Q9Y6Q9; HEK293 GAL4-SRC3 luciferase reporter, luminescence; inhibition, % at 3.6 µM; AID 588352; actives 0.17% (n = 360,000);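 active = inhibition above a per-campaign cutoff, the mean of all compounds plus 3 SD, cut at about 60% in these data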;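 also: 0% = DMSO-treated cells and 100% = gossypol-treated cells at 36 µM; higher means less SRC3-driven luciferase light from the GAL4 reporter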
NCOA2 inhibitor = human SRC2 (NCOA2) inhibition; Q15596; HEK293 GAL4-SRC2 luciferase reporter, luminescence; inhibition, % at 9 µM; actives 0.17% (n = 370,000);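 active = inhibition above the mean inhibition of all tested compounds plus 3 SD, set per campaign, cut at about 52% in these data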;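 also: 0% = DMSO treated cells and 100% = cells given Gossypol at 36 µM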
NR2F2 inh = inhibitors of human COUP-TFII (NR2F2) | HEK293T NGFI-A luciferase reporter, luminescence | inhibition, % at 8.6 µM | actives 0.7% (n = 370,000);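 active = inhibition above a per-plate cutoff, mean inhibition of test wells between control levels plus 3 SD, cut at about 38% in these data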;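 also: cells cotransfected with COUP-TFII expression vector driving the NGFI-A reporter; 0% = median of COUP-TF2 test wells and 100% = reporter-only cells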
NR5A2 inv ag = inverse agonists of human LRH-1 (NR5A2); HEK293T StAR-luciferase reporter, LRH-1 transfected, 24 h; inhibition, % at 3.6 µM; actives 0.13% (n = 360,000);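 active = inhibition above the mean inhibition of all tested compounds plus 3 SD, cut at about 73% in these data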;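 also: 0% = DMSO wells and 100% = reporter-only cells lacking LRH-1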
GalR3 antag = human GalR3 antagonism; inhibition, % at 3 µM; O60755; actives 0.44% (n = 360,000); HEK293 GalR3-CNG cAMP membrane potential fluorescence; galR3 body fused to GalR1 C-terminus; AID 651719;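 active = inhibition above the screen-wide average plus 3 SD, cut at about 13% in these data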;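 also: forskolin and galanin both at EC90 stimulate the cells; cAMP rise reported by CNG channel membrane potential dye signal; 0% = forskolin plus galanin with DMSO and 100% = forskolin alone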
NCOA1 inh = inhibitors of human steroid receptor coactivator 1 (SRC1). HEK293 GAL4-SRC1 luciferase reporter, luminescence. inhibition, % at 3.6 µM. actives 0.12% (n = 360,000);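 active = inhibition above the campaign mean plus 3 SD, with each screening campaign given its own cutoff, cut at about 60% in these data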;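 also: 0% = DMSO treated cells and 100% = gossypol at 36 µM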
VP16 Luc counter = VP16 inhibition counter-screen for COUP-TFII. shares compounds with NR2F2 inh. HEK293 Gal4-VP16 luciferase reporter, luminescence. inhibition, % at 8.5 µM. actives 25% (n = 2,500). AID 687007; in the data active = inhibition above about 13%
NR2F2 inh conf = confirmation of human COUP-TFII (NR2F2) inhibitors | HEK293 NGFI-A luciferase reporter, luminescence | shares compounds with NR2F2 inh | actives 45% (n = 2,500) | inhibition, % at 8.5 µM;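 active = mean inhibition over three repeats above a set limit taken from the earlier primary screen, cut at about 38% in these data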;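 also: 100% = cells given the luciferase reporter alone without the COUP-TF2 vector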
Active calls of the source: *.

For C[C@@H]1COc2cc(Br)ccc2S(=O)(=O)N1Cc1cn(CCC2OCCCO2)nn1 the results were NCOA2 inhibitor 18 and NR2F2 inh -4.
`Cc1ccc(-n2c(C)c([N+](=O)[O-])c3ccc(O)c(CN(C)C)c32)cc1` gave NCOA3 inh 42, NCOA2 inhibitor 36, NR2F2 inh 43*, NR5A2 inv ag -10, GalR3 antag -4, NCOA1 inh 49, VP16 Luc counter 14* and NR2F2 inh conf 21.
COc1ccc(CCC(=O)Nc2ccc(C)c(S(=O)(=O)N(C)C)c2)cc1OC was read as NCOA3 inh 17, NCOA2 inhibitor 21, NR2F2 inh 41*, NR5A2 inv ag 29, GalR3 antag -3, NCOA1 inh 13, VP16 Luc counter 1 and NR2F2 inh conf 15.
`COc1cc2c(cc1OC)-c1cc(Nc3ccc(F)cc3)nc(=O)n1CC2` gave NCOA3 inh -38, NCOA2 inhibitor -8, NR2F2 inh -33, NR5A2 inv ag -2, GalR3 antag 9 and NCOA1 inh -21.
For COc1cccc2c1C(=O)c1c(O)c3c(c(O)c1C2=O)C[C@@](O)(C(C)=O)C[C@@H]3O[C@H]1C[C@H](N)[C@H](O)[C@H](C)O1 the results were NCOA3 inh 82*, NCOA2 inhibitor 27, NR2F2 inh 54*, NR5A2 inv ag 99*, NCOA1 inh 6, VP16 Luc counter 28* and NR2F2 inh conf 44*.
`O=C(COC(=O)CCC(=O)c1ccc(F)cc1)Nc1cccc(S(=O)(=O)N2CCOCC2)c1` gave NCOA3 inh 7, NCOA2 inhibitor -1, NR2F2 inh 6, NR5A2 inv ag 11, GalR3 antag -7 and NCOA1 inh -5.
CCOC(=O)N(C)C[C@H]1OCc2cnnn2CCCC(=O)N([C@H](C)CO)C[C@@H]1C was read as NCOA2 inhibitor -32, NR2F2 inh -1 and GalR3 antag -1.
Screening CCN(C(=O)c1cnc(N2CCN(c3ncccn3)CC2)c2ccccc12)c1cccc(Cl)c1 returned NCOA3 inh -1, NCOA2 inhibitor 33, NR2F2 inh 50*, NR5A2 inv ag 15, GalR3 antag -4, NCOA1 inh -2, VP16 Luc counter 2 and NR2F2 inh conf 29.
c1ccc(-n2c(SCc3cccc4ccccc34)nnc2-c2ccncc2)cc1 was read as NCOA2 inhibitor 4 and NR2F2 inh 4.
Screening COc1ccc(/C=C2\SC(=O)N(CCCC(=O)Nc3ccc(C(=O)O)cc3)C2=O)cc1 returned NCOA3 inh 73*, NCOA2 inhibitor 91*, NR2F2 inh 98*, NR5A2 inv ag 74*, GalR3 antag -5, NCOA1 inh 73*, VP16 Luc counter 83* and NR2F2 inh conf 96*.
Screening COC1C=CC=C(C)C(=O)NC2=CC(=O)C(N)=C(CC(C)CC(OC)C(O)C(C)C=C(C)C1OC(N)=O)C2=O (stereo not drawn) returned NCOA3 inh 75*, NCOA2 inhibitor 19, NR2F2 inh 55*, NR5A2 inv ag 86*, GalR3 antag -6, NCOA1 inh 72*, VP16 Luc counter 61* and NR2F2 inh conf 75*.
Screening COc1ccc(CNC(=O)c2cccc3c(-c4cccc(C(N)=O)c4)coc23)cc1OC returned NCOA3 inh 59, NCOA2 inhibitor 34, NR2F2 inh 86*, NR5A2 inv ag 51, GalR3 antag 9, NCOA1 inh 56, VP16 Luc counter -1 and NR2F2 inh conf 73*.
For CC(C)=CCC[C@H](C)C[C@@H]1Cc2[nH]c(=S)[nH]c(=O)c2[C@@H](c2ccc(F)cc2)O1 the results were NCOA2 inhibitor 7, NR2F2 inh -17, NR5A2 inv ag 6 and GalR3 antag -3.
CCCCCOc1ccc(Br)cc1CSC(=N)N was read as NCOA3 inh 27, NCOA2 inhibitor 30, NR2F2 inh 66*, NR5A2 inv ag 43, GalR3 antag 19*, NCOA1 inh -14, VP16 Luc counter 16* and NR2F2 inh conf 47*.
For COc1ccc(-c2cc(C(=O)Nc3ccc(C)c(C)c3)no2)cc1 the results were NCOA3 inh -24, NCOA2 inhibitor -10, NR2F2 inh -10, NR5A2 inv ag -12, GalR3 antag 5 and NCOA1 inh -1.
Screening CC(C)[C@H](NC(=O)CC1CCCC1)C(=O)N1CCC[C@H]1C(=O)NCc1ccccc1 returned NCOA2 inhibitor -13, NR2F2 inh -7 and GalR3 antag -7.
Screening O=C1C(=O)N(CCN2CCOCC2)C(c2ccccn2)/C1=C(/O)c1ccc(F)cc1 (stereo not drawn) returned NCOA3 inh -6, NCOA2 inhibitor -11, NR2F2 inh -16, NR5A2 inv ag -22, GalR3 antag -2 and NCOA1 inh -16.
Screening CCOC(=O)c1cnc2c(OC)cccc2c1N1CC(C)CC(C)C1 (stereo not drawn) returned NCOA3 inh 2, NCOA2 inhibitor -1, NR2F2 inh 40*, NR5A2 inv ag 5, GalR3 antag -6, NCOA1 inh 18, VP16 Luc counter -7 and NR2F2 inh conf 7.
`CSc1ccc(Cn2c(C)c(C(=O)NCc3ccc(Cl)c(Cl)c3)sc2=O)cc1` gave NCOA3 inh -1, NCOA2 inhibitor 0, NR2F2 inh 34, NR5A2 inv ag 31, GalR3 antag -1 and NCOA1 inh 5.
`CSc1ccc(NC(=O)Nc2cccn(Cc3ccccc3F)c2=O)cc1` gave NCOA3 inh -18, NCOA2 inhibitor -21, NR2F2 inh 39*, NR5A2 inv ag -23, GalR3 antag -9, NCOA1 inh -15, VP16 Luc counter -73 and NR2F2 inh conf -8.
For COc1ccc2ccccc2c1/C=N\NC(=O)c1cccnc1 the results were NCOA3 inh 6, NCOA2 inhibitor 0, NR2F2 inh -14, NR5A2 inv ag 0, GalR3 antag 3 and NCOA1 inh 2.
`Cc1ccc(C2CCC3(CCC(=O)N3CCOC(=O)Nc3ccc(Br)cc3)CC2)cc1` (stereo not drawn) gave NCOA2 inhibitor 6 and NR2F2 inh 3.
`CC(=O)c1cccc(NC(=O)C2Cc3c(-c4cccc(C(C)=O)c4)ccnc3O2)c1` (stereo not drawn) gave NCOA3 inh 7, NCOA2 inhibitor -21, NR2F2 inh 48*, NR5A2 inv ag 3, GalR3 antag -6, NCOA1 inh 16, VP16 Luc counter 5 and NR2F2 inh conf 16.
For O=C(NCCNCc1cccc(Cl)c1)c1ccco1 the results were NCOA3 inh -17, NCOA2 inhibitor -15, NR2F2 inh -8, NR5A2 inv ag -44, GalR3 antag 2 and NCOA1 inh -6.
`CCOC(=O)[C@@]12CCCC=C1N(CCc1ccc(Cl)cc1)C(=O)[C@H]2CC(=O)N1CCN(C(=O)c2ccco2)CC1` gave NCOA2 inhibitor 8, NR2F2 inh 39*, VP16 Luc counter -8 and NR2F2 inh conf 18.
